# Measured values from PubChem BioAssay (Tox21).
# Results filed as inconclusive are left out. Where a call stands in place of a potency, no number is given. Unmarked numbers belong to inactive results. Activity calls are given as the source filed them. The call rests on the fitted dose curve.
# Assay: p53 small molecule agonists, cell-based qHTS assay with rat liver microsomes: qHTS cell viability counter screen (AID 1963580); further: nearly all actives have a fitted effect of over 45% in size
# Outline: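 p53RE-bla HCT-116 cells were exposed 16 h at 37 C to compounds with rat liver microsomes (0.5 mg/mL) and NADPH (0.5 mg/mL). Viability was measured in the same wells as ATP content by CellTiter-Glo luminescence.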
SMILES,Potency,"activity change, negative = cytotoxicity"
O=c1[nH]ncc2ccccc12,inactive,–
CC(C)(C)C1CCC(=O)CC1,inactive,–
O=[N+]([O-])c1ccc(/C=N\O)o1,inactive,–
C=CCn1c(=O)n([C@@H]2O[C@H](CO)[C@@H](O)[C@H]2O)c2nc(N)[nH]c(=O)c21,inactive,–
CC(C)=CCC[C@H](C)CCO,inactive,–
OC[C@H](Cc1cccc(O)c1)[C@H](CO)Cc1cccc(O)c1,inactive,–
CC(C)CCCCCCOC(=O)c1ccc(C(=O)OCCCCCCC(C)C)c(C(=O)OCCCCCCC(C)C)c1,inactive,–
COc1ccc(S(=O)(=O)N2c3ccc(Cl)cc3[C@@](O)(c3ccccc3Cl)[C@H]2C(=O)N2CCC[C@@H]2C(N)=O)cc1OC,inactive,–
CC1=C(C)C(=O)C(C(CCCCCC(=O)O)c2ccccc2)=C(C)C1=O (stereo not given),inactive,–
CC(=O)C1CCCCC1=O (stereo not given),inactive,–
CN1C(=O)c2ccc([N+](=O)[O-])cc2C1=O,inactive,–
C[N+](C)(C)CCCCCCCCCC[N+](C)(C)C,inactive,–
O=C(Nc1ccc(Cl)c(Cl)c1)C1CC1,inactive,–
Cc1nc(-c2ccc(Cl)cc2)oc1COC(C)(C)C(=O)O,inactive,–
Oc1ccc(C(O)CNCCCCCCNCC(O)c2ccc(O)c(O)c2)cc1O (stereo not given),inactive,–
CC[N+](CC)(CC)Cc1ccccc1,inactive,–
O=C(Nc1ccccc1)c1ccccc1O,inactive,–
c1ccc(-c2nn[nH]n2)cc1,inactive,–
S=C(SSSSSSC(=S)N1CCCCC1)N1CCCCC1,–,-21.4% [at 13.5 µM]
Cc1cc(C)cc([N+](=O)[O-])c1,inactive,–
CO[Si](CCCS)(OC)OC,inactive,–
O=C(O)CC(C(=O)O)S(=O)(=O)O (stereo not given),inactive,–
CC(C)=CC1CC(C)CCO1 (stereo not given),inactive,–
CC(C)C/C=C(\C=O)c1ccccc1,inactive,–
CCN(CC)C(=O)N1CCN(C)CC1,inactive,–
CC(=O)Nc1ccc(C)c(Cl)c1,inactive,–
O=c1c(O)c(-c2ccc(O)cc2O)oc2cc(O)cc(O)c12,inactive,–
O=C(O)CCC(=O)OC[C@@H](NC(=O)C(Cl)Cl)[C@H](O)c1ccc([N+](=O)[O-])cc1,inactive,–
NNc1nnc(NN)c2ccccc12,inactive,–
CC1(C)OC(=O)Nc2ccc(Br)cc21,inactive,–
